Experimental data taken from paper PMC12136788.
Substitutions are numbered along the chain they refer to. In all, about 24,000 sequences were measured (“enrichment r”: median about 0.99, highest 2% from about 3.7 on). The list comes from a sample in which the highest values are over-represented; it also holds similar and randomly drawn sequences.

T1: UNK ZnF1-3 (human, UniProt Q9C0B0 31-174)
T1 sequence: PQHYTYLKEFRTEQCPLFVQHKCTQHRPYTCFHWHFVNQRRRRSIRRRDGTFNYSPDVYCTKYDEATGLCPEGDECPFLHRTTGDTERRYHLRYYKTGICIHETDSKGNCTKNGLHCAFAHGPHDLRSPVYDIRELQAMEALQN

B1: 112904347_112904467_7746_CDS_ENSMUSG00000036862_ENSMUST00000078482|mouse|control|control (ssRNA)
RNA: GGGAGUUCUACAGUCCGACGAUCUGUGGCCUCCAGGGUGAGCAGGGUGGAACCAGGGGGCAAAUCUUCAGACACAGCAACACGGUAGUGUGGCAAUGUGAAGCUUGGGGCAUGGUCAUUCUGGUCCUUCAGCUGCACAUGCACCAACAGAGGAUUGAGCAUCA
B2: chrX:40988281:40988282:+_ENSG00000124486_ENST00000378308|hu_mus|FALSE|FALSE (ssRNA)
RNA: GGGAGUUCUACAGUCCGACGAUCUUCAAUCUGUGGAGGAGCAUCACCUUGACCUUGCUCAUCAGGAGGAGUUGCAGGGGAAUUUUCAUUGGACGAAUCAGGCGAUGAAGUCUGAUUCUGUUGGAGGGGGGGCUGAGACUGUCCCAACAGAGGAUUGAGCAUCA
B3: chr6:17872010:17872011:+_ENSMUSG00000029534_ENSMUST00000127322|mus_mus|motif|central (ssRNA)
RNA: GGGAGUUCUACAGUCCGACGAUCUCACUGUCUCCUCUCUUCAGGAUGUGUUCUGGUGGGAGGAUUAAGCUUUUCAUUUCGGGUAGAUAUUUUGGCACGUGUGGAUUAAAUUCCACAGCUCUGUGGAUGGCUUCUACUGCAUUCCAACAGAGGAUUGAGCAUCA
B4: chr9:37441256:37441257:-_ENSG00000168795_ENST00000307750|hu_hu|FALSE|FALSE (ssRNA)
RNA: GGGAGUUCUACAGUCCGACGAUCAGGCCCAGCCUCUGGACUCAACAAAUAGGGGGCCUCACUCUCCAGCCUGCAGUCACUAGUGGUGUUUGGAAUAUUAUCAUCAUUGUUCUGAUUUGCAGUAAAGUUAUUUCCUCUGCUCUUCAACAGAGGAUUGAGCAUCA
B5: 80013064_80013876_841_CDS_ENSG00000169727_ENST00000578552|human|control|control (ssRNA)
RNA: GGGAGUUCUACAGUCCGACGAUCCUCAGGGAAGUCACAGUGAUCAAAGGAAGCCAGCAGGAGGCACUUGGCAGCCUGCUUGUACUUCCUGGCGGCCAGCUCUGCCAAGCCUGCGGCACACUUGAGCUUGGUGAGGAUGGCCUGCAACAGAGGAUUGAGCAUCA
B6: chrX:40988281:40988282:+_ENSG00000124486_ENST00000378308|hu_hu|FALSE|FALSE (ssRNA)
RNA: B2 RNA with U29G, A36U, A39G, A63U, A66G, A75C, C93A

What follows are binders tested against T1, UNK ZnF1-3 (assay: nsRBNS (natural sequence RNA bind-n-seq); RBNS binding buffer (assumed for nsRBNS): 25 mM Tris pH 7.5, 150 mM KCl, 3 mM MgCl2, 0.01% Triton X-100, 500 ug/ml BSA, 20 U/ml SUPERase-In, 4 C; UNK is unkempt and MSI1 is Musashi-1; names of the RNAs are library labels; protein concentration not given here; high values mean tight binding).

Binder	binding signal
B1	1.43 enrichment R
B2	1.31 enrichment R
B3	0.937 enrichment R
B4	0.924 enrichment R
B5	0.285 enrichment R
B6	1.24 enrichment R
